Measurements as given in PubChem BioAssay AID588352 (The Scripps Research Institute Molecular Screening Center, 2011).
The campaign covered roughly 360,000 compounds. About 620 (0.17%) were called active.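 Rule for the calls: active = inhibition above a per-campaign cutoff, the mean of all compounds plus 3 SD (cut at about 60% in these data); inactive = the rest.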 The full list was thinned out, with actives kept by preference.

Each compound was assayed against Nuclear receptor coactivator 3 (Homo sapiens) (UniProt Q9Y6Q9) (assay: NCOA3 GAL4-fusion reporter inhibition – cell-based, luminescence, primary screen (AID 588352;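 note: 0% = DMSO-treated cells and 100% = gossypol-treated cells at 36 µM; higher means less SRC3-driven luciferase light from the GAL4 reporter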)). Conditions: HEK293 GAL4-SRC3 luciferase reporter, at 3.6 µM, stronger effect = higher value.
Nuclear receptor coactivator 3 (Homo sapiens), sequence (Q9Y6Q9 whole entry, looked up, the tested form may be a part): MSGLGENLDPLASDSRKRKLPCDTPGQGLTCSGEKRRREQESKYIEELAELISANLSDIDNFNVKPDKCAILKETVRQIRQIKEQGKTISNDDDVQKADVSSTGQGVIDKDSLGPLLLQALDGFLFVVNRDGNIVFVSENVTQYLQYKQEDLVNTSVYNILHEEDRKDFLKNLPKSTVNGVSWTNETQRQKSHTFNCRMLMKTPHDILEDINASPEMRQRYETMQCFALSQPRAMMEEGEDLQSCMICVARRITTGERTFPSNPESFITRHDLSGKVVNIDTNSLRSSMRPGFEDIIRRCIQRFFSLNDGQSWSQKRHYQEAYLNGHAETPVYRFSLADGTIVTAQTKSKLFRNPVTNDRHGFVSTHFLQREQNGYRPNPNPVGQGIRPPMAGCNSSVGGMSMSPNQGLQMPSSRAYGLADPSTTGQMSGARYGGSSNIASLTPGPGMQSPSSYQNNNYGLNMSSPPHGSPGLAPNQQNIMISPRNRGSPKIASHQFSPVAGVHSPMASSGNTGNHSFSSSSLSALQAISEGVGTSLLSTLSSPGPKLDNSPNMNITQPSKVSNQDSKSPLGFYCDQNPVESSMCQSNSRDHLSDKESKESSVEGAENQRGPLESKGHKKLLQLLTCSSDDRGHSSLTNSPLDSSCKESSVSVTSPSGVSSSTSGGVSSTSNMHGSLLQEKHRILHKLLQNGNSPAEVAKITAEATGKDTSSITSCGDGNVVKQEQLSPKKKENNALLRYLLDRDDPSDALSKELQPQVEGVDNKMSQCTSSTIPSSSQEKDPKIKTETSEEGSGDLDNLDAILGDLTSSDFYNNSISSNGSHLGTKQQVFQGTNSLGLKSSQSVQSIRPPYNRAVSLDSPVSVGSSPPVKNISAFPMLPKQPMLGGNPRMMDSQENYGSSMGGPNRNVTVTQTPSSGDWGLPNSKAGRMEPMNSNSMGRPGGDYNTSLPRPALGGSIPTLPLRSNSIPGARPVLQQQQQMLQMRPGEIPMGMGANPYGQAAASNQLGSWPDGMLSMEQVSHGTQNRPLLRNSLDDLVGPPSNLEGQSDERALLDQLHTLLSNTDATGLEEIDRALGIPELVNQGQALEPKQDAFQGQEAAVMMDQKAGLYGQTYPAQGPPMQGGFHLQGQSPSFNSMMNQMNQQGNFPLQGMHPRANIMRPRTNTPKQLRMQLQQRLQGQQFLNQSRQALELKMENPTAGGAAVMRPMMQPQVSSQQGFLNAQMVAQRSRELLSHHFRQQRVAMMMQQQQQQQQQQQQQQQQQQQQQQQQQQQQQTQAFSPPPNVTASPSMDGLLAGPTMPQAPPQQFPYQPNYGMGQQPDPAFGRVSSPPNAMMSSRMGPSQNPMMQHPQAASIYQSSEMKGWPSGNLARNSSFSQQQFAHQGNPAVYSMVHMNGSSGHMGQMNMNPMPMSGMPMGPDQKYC
With `C[C@]12CC[C@H](O)C[C@H]1CC[C@@H]1C2CC[C@]2(C)[C@@H](C3=CC(=O)OC3)[C@@H](O)C[C@]12O` (stereo not given in full) the inhibition was 63.5% (active).
With `CCOc1ccc(-c2cc(C)[n+](CCN(CC)CC)c(-c3ccc(OCC)cc3)c2)cc1` the inhibition was 78% (active).
With `Cn1c(C(=O)N2CCC(C(=O)N3CCC4(CC3)OCCO4)CC2)cc2sccc21` the inhibition was 6.98% (inactive).
With `CC1CCCN1CCC(C(N)=O)(c1ccccc1)c1ccccc1` (stereo not given) the inhibition was -21.2% (inactive).
In the case of `CNC(=S)N/N=C1\C2CN3CCN(C2)CC1(c1ccccc1)C3`, the inhibition is reported as 8.65% (inactive).
In the case of `NC(=O)Cn1cc(C(=O)c2ccccc2F)c2ccccc21`, the inhibition is reported as 10.3% (inactive).
In the case of `CC12CCC(O)CC1CCC1C2CCC2(C)C(C(=O)CC(O)C(F)(F)F)CCC12` (stereo not given), the inhibition is reported as 15.9% (inactive).
For `O=C(Cn1c(=O)n(CC2CS2)c2ccccc21)N1CCCCC1` (stereo not given), the inhibition was -25.5% (inactive).
With `CN(C)P(=S)(Nc1ccccc1)C(Cl)(Cl)Cl` (stereo not given) the inhibition was 6.36% (inactive).
`CCOC(=O)C1CN(C)CCC1=O` (stereo not given) was tested, and the inhibition was 21.1% (inactive).
`CCC(C)(O)C(=O)OC1C(=O)OC2CC3C(C)=CC(=O)C(O)C3(C)C3C4(O)OCC23C1C(C)C4O` (stereo not given) was tested, and the inhibition was 93.7% (active).
For `C[N+]1(C)CCOC(O)(c2ccc(-c3ccc(C4(O)C[N+](C)(C)CCO4)cc3)cc2)C1` (stereo not given), the inhibition was 20.3% (inactive).
`COc1cccc(OC)c1C(=O)NC(=S)N1C[C@H]2C[C@H](C1)c1cccc(=O)n1C2` was tested, and the inhibition was 19.2% (inactive).
`COc1ccc2[nH]c3c(c2c1)CCN[C@H]3C` was tested, and the inhibition was 7.99% (inactive).
`CC(=O)OC1C2(CC3N4C(=O)C5(CO)SSC4(CC31O)C(=O)N5C)OC(C)C(C)(C)C2=O` (stereo not given) was tested, and the inhibition was 67.7% (active).
For `Cc1ccc(P(=S)(c2ccc(C)o2)N2CCOCC2)o1`, the inhibition was 6.64% (inactive).
`c1ccc2sc(N3CCNCC3)nc2c1` was tested, and the inhibition was -3.09% (inactive).
`OC(Cn1c2ccccc2c2ccccc21)C[n+]1ccccc1` (stereo not given) was tested, and the inhibition was -8.77% (inactive).
`CC(c1ccccc1)(c1ccccc1)c1ccncc1` was tested, and the inhibition was 16.2% (inactive).
With `Fc1cccc(F)c1CN1CCN(Cc2c(F)cccc2F)CC1` the inhibition was 28.2% (inactive).
In the case of `CN(C)CCN(CC1CCCN(Cc2ccccc2F)C1)C(=O)Cc1ccc(F)c(F)c1` (stereo not given), the inhibition is reported as 3.08% (inactive).
In the case of `COC(=O)[C@@H]1C(OC(=O)c2ccccc2)CC2CCC1N2C` (stereo not given in full), the inhibition is reported as 14.1% (inactive).
In the case of `C=CC12CN(C)[C@@H]3C4CO[C@H](C[C@H]41)[C@]1(C(=O)Nc4ccccc41)[C@@H]32` (stereo not given in full), the inhibition is reported as 4.33% (inactive).
With `CCCCCCCCCCCCn1ccc(=N)cc1` the inhibition was 76.9% (active).
`COC(=O)C1=C(c2ccc(-c3ccccc3)c(F)c2)C[C@@H]2CC[C@H]1N2C(=O)NCc1ccc(F)cc1` was tested, and the inhibition was 9.01% (inactive).
`Cc1cccc(OP(=O)(Oc2cccc(C)c2)OC(c2ccccc2)C(F)(F)F)c1` (stereo not given) was tested, and the inhibition was -1.86% (inactive).
In the case of `COC1C(O)C(C)OC(OC2CCC3(C=O)C(CCC4C3CCC3(C)C(C5=CC(=O)OC5)CCC43O)C2)C1O` (stereo not given), the inhibition is reported as 90.5% (active).
`Cn1c(O)c(C=Nc2ccc3c(c2)CCC3)c(=O)n(C)c1=O` was tested, and the inhibition was -9.05% (inactive).
`COc1ccccc1CN1CCN(C(=O)Cc2ccccc2)CC1` was tested, and the inhibition was 2.02% (inactive).
With `COP(=O)(OC)C(NC(=O)c1ccc(C)cc1)C(Cl)(Cl)Cl` (stereo not given) the inhibition was -4% (inactive).
